Source: PubChem BioAssay (National Center for Advancing Translational Sciences (NCATS))
An excerpt weighted towards active compounds, which were near 10% of everything screened.
HP1b chromo inh: inhibitors of HP1-beta chromodomain binding to methylated histone tails | P83916 | AlphaScreen HP1-beta / biotin-H3K9me3 peptide binding | Potency, µM (top dose mostly 114 µM), most hits filed as inhibitors | hit rate 0.56% among 390,000; further: nearly all actives have a fitted effect of over 70% in size
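Compound inhibition of the preformed complex between 50 nM HP1-beta and 50 nM biotinylated H3K9me3 peptide was read by AlphaScreen. Buffer was PBS pH 7.4 with 0.01% Tween-20. Incubations ran 30 min at room temperature, with 10 ug/mL donor/acceptor beads.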
JMJD2A Tudor inh: JMJD2A Tudor domain (human) inhibition. Potency, µM (series often up to 114 µM), most hits filed as inhibitors. AID 504339. AlphaScreen JMJD2A-Tudor / H3K4me3 peptide binding. hit rate 4.4% among 390,000. O75164; further: nearly all actives have a fitted effect of over 50% in size
Target sequence (O75164 whole entry, looked up, the tested form may be a part): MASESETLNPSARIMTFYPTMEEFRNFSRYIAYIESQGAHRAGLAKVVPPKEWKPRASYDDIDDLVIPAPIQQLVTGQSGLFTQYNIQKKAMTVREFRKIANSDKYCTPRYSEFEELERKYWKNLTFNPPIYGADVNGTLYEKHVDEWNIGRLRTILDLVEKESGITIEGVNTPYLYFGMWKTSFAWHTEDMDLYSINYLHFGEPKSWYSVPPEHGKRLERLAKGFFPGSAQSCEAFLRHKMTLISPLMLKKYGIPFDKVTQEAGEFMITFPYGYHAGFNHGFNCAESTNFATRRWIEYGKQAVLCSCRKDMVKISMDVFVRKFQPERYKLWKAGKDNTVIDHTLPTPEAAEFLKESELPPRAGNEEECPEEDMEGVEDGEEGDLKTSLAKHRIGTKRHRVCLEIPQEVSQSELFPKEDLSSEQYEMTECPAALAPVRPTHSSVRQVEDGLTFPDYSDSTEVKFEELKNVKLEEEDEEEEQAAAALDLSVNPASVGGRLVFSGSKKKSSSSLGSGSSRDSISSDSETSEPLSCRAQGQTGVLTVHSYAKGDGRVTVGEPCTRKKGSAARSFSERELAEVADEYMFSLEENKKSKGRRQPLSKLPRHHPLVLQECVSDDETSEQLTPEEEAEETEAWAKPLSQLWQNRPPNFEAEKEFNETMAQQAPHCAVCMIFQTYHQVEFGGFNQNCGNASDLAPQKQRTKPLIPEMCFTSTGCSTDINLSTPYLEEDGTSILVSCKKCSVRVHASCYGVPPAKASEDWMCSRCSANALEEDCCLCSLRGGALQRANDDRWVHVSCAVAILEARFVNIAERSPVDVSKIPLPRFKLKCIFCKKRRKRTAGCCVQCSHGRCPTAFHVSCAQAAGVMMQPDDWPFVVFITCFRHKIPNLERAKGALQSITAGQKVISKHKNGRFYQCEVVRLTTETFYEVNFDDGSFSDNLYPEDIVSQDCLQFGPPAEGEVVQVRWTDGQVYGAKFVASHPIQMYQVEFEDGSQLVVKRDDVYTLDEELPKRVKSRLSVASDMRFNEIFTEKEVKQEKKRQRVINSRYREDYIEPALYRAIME
BAZ2B inh: inhibitors of human BAZ2B bromodomain | AlphaScreen BAZ2B-H3K14Ac peptide displacement | Potency, µM (titrated, usually from 114 µM), usual class: inhibitors | hit rate 4.4% among 360,000 | AID 504333; further: nearly all actives have a fitted effect of over 60% in size
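Compounds, titrated to a top concentration of 110 uM, were incubated 30 min at room temperature with preformed BAZ2B/acetyl-K14 H3 peptide complex (50 nM each). Proximity signal was measured by AlphaScreen after 20 min with beads.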
G9a inh: G9a (human) methyltransferase inhibition; Q96KQ7; G9a H3K9 monomethylation, AlphaScreen, 2 h; Potency, µM (highest dose often 102 µM), hits mostly inhibitors; hit rate 8.8% among 350,000; further: nearly all actives have a fitted effect of over 75% in size
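Readings reflect AlphaScreen signal from monomethyl-H3K9 antibody detection. HMT at 20 nM; substrate b-H3K9 500 nM; cofactor SAM 20 uM; 2 h RT reaction; compounds tested as titrations in qHTS with 15 min preincubation.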
GLS inhibitor: inhibitors of human glutaminase (GLS); O94925; GLS enzymatic activity, qHTS titration; Potency, µM (top dose mostly 45.5 µM), most hits filed as inhibitors; hit rate 0.21% among 410,000; AID 624170
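hKGA; 45 mM KH2PO4 pH 8.2 + 0.02% Tween-20; cpd via pin tool; 1 mM Gln soln; GluOx/HRP/Amplex Red; RT 30 min; fluor. t0 & final.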
Each line names hits and unclear results; the compound was inactive in the other large screens. The call rests on the fitted dose curve; in most records, active means well fitted curve in the direction sought with a large enough effect; inconclusive means small, poorly fitted or top-dose-only effect, or another doubt; inactive means no such curve, though single readings can be large; an effect the other way counts as inactive or inconclusive.

c1cc2c3c(cccc3c1)NC1(CCCCC1)N2	G9a inh 1.12µM
CCOC(=O)C1=C(Cc2ccc(F)cc2)C(=O)c2ccccc2C1=O	HP1b chromo inh inconclusive, JMJD2A Tudor inh 20µM, BAZ2B inh 40µM, G9a inh 8.9µM
NS(=O)(=O)c1ccc(N2CCN(C(=O)c3ccco3)CC2)nc1	none (no result: BAZ2B inh, G9a inh)
COc1ccc(CC(=O)N(C)CC(=O)Nc2ccccc2SC)cc1	JMJD2A Tudor inh 28µM, GLS inhibitor inconclusive
COC(=O)c1ccccc1NC(=O)C1=CC(c2ccc(C)cc2)=NS(=O)(=O)N1C	JMJD2A Tudor inh inconclusive, BAZ2B inh inconclusive, G9a inh 12.6µM
Cn1c(=O)oc2cc(S(=O)(=O)NC(CC(=O)O)c3cccc(Br)c3)ccc21 (stereo not given)	none
CN(Cc1ccccc1)C(=O)c1c[nH]c2ccc(S(=O)(=O)Nc3ccccc3F)cc2c1=O	none (no result: BAZ2B inh)
COc1nccnc1NS(=O)(=O)c1ccc(N/C=C2\CCCCC2=O)cc1	BAZ2B inh inconclusive, G9a inh 50µM
CCN(CC)S(=O)(=O)c1cc(C(=O)Nc2ccccc2[N+](=O)[O-])ccc1Cl	HP1b chromo inh inconclusive, JMJD2A Tudor inh inconclusive, BAZ2B inh inconclusive, G9a inh 28.2µM
COc1ccc(/C=N/Nc2ncnc(Cl)c2N)cc1OC	BAZ2B inh inconclusive, G9a inh 50µM
COc1ccc(S(=O)(=O)N(C)C[C@@H]2OCCCC[C@@H](C)Oc3ccc(NS(=O)(=O)c4cccs4)cc3C(=O)N([C@H](C)CO)C[C@@H]2C)cc1	none (no result: HP1b chromo inh, JMJD2A Tudor inh, BAZ2B inh, G9a inh)
O=C(CCCC(=O)N/N=C\c1ccccn1)N/N=C\c1ccccn1	BAZ2B inh inconclusive, G9a inh inconclusive
O=C(O)CSc1ncnc2c1sc1nc(-c3ccccc3)c3c(c12)CCC3	JMJD2A Tudor inh 50.1µM, BAZ2B inh 50.1µM, G9a inh 39.8µM, GLS inhibitor inconclusive
O=C(c1cc([N+](=O)[O-])ccc1Cl)N1CCN(Cc2ccccc2)CC1	G9a inh 71µM
c1ccc2nc3ccccc3cc2c1	none (no result: HP1b chromo inh, JMJD2A Tudor inh, BAZ2B inh, GLS inhibitor)
O=C(COC(=O)/C=C/c1ccc(F)cc1)NCc1ccco1	none
O=C(Nc1nc(-c2ccc(Cl)s2)cs1)c1cccs1	G9a inh 50µM
CCCCn1c(N)c(N(CCOC)C(=O)COc2ccc(Cl)cc2)c(=O)[nH]c1=O	none
O=C1C(=O)N(CCCn2ccnc2)C(c2cccnc2)/C1=C(/O)c1ccc(F)cc1 (stereo not given)	JMJD2A Tudor inh inconclusive, BAZ2B inh inconclusive
O=C1CN(C(=O)c2cc([N+](=O)[O-])ccc2Cl)C(c2ccc(F)cc2)c2cc(F)ccc2N1 (stereo not given)	G9a inh inconclusive
Cc1nn(-c2ccccc2)c2nc(C3CC3)cc(C(=O)Nc3ccc(F)cc3)c12	none
O=C(CCN1C(=O)/C(=C/c2ccccc2Cl)SC1=S)Nc1cccnc1	BAZ2B inh inconclusive
C=CCNc1nc(N)c(C(=O)Nc2cc(C)on2)s1	JMJD2A Tudor inh inconclusive, G9a inh inconclusive
CC(=O)c1sc(NC(=O)CCCOc2ccc(Cl)cc2)nc1C	BAZ2B inh 79.4µM, G9a inh inconclusive
CC1Cc2ccccc2N1C(=O)COC(=O)c1c2c(nc3ccccc13)CCCCC2 (stereo not given)	HP1b chromo inh inconclusive, G9a inh 2µM
O=C(COc1ccccc1)NC(Cc1c[nH]c2ccccc12)C(=O)O (stereo not given)	G9a inh 35µM
O=C(O)CCCn1c(O)c(C=C2N=c3ccccc3=N2)sc1=S	BAZ2B inh inconclusive
COc1ccccc1NC(=O)C(C)N(C)CC(=O)Nc1cccc2ccccc12 (stereo not given)	none (no result: BAZ2B inh, G9a inh)
NC(=S)N/N=C/c1coc2c(ccc3ccccc32)c1=O	none
CN(/C(=N/S(=O)(=O)c1cccs1)c1ccccc1)c1ccccc1	none
CC1C=CCC2C(=O)N(c3ccccc3OC(=O)c3cccs3)C(=O)C12 (stereo not given)	none
CC(C)(C)C(=O)COC(=O)c1ccc(O)cc1	none
O=C(/C=C/Nc1cccc([N+](=O)[O-])c1)c1cccs1	G9a inh 39.8µM (no result: GLS inhibitor)
C[C@]12c3[nH]c4cc(-c5ccco5)ccc4c3CCN1C(=O)[C@@H](CC(=O)NCc1ccco1)C[C@@H]2C(=O)N1CCCCC1	JMJD2A Tudor inh inconclusive (no result: BAZ2B inh, G9a inh)
COc1ccccc1/C=C1\N=C(C(C)(C)C)OC1=O	HP1b chromo inh inconclusive, JMJD2A Tudor inh 50µM
CC1=C(C(=O)N2CCCCCC2)CC(CC(=O)NCCN2CCOCC2)C(=O)N1Cc1ccc(C(C)(C)C)cc1 (stereo not given)	none (no result: HP1b chromo inh, JMJD2A Tudor inh, BAZ2B inh, G9a inh)
COc1ccc(N(C(=O)c2ccncc2)S(=O)(=O)c2ccc(F)cc2)cc1	none (no result: HP1b chromo inh, JMJD2A Tudor inh, GLS inhibitor)
CCCCN(C)C(=O)C1CCN(Cc2ccc(OCc3ccccc3)cc2)CC1	JMJD2A Tudor inh 3.5µM, BAZ2B inh inconclusive, G9a inh inconclusive
Cc1ccc(CSC2=Nc3ccccc3C3=NC(CCC(=O)N4CCN(c5ccccc5)CC4)C(=O)N23)cc1 (stereo not given)	G9a inh 18µM
NC(=O)SCC(=O)Nc1ccccc1C(=O)O	G9a inh 50µM
COc1ccc(C(=O)c2c(C(F)(F)F)oc3c2C(=O)c2ccccc2C3=O)cc1	HP1b chromo inh inconclusive, JMJD2A Tudor inh inconclusive, BAZ2B inh 7.94µM, G9a inh 7.94µM
COc1ccc(/C(O)=C2\C(=O)C(=O)N(CCN3CCOCC3)C2c2ccccc2OC)cc1 (stereo not given)	G9a inh inconclusive
COc1cc(CNCc2ccco2)ccc1OCc1ccccc1	HP1b chromo inh inconclusive, JMJD2A Tudor inh 3.98µM, BAZ2B inh inconclusive, G9a inh 35.5µM
Fc1ccccc1/C=N/n1c(C2CCCCC2)n[nH]c1=S	JMJD2A Tudor inh 39.8µM, G9a inh 25.1µM
CCOC(=O)c1ccc(NC(=O)c2c(NCc3cccc(OC)c3OC)sc3c2CCC3)cc1	G9a inh 14.1µM
CCCCNc1ncnc2sc3c(c12)CCN(CCC)C3	none
COc1ccc(O)c(/C=N/NC(=O)c2c(C)nnn2-c2nonc2N)c1	JMJD2A Tudor inh inconclusive, BAZ2B inh inconclusive, G9a inh 79µM
COc1cccc(N2CCN(C(=O)c3nc(-c4ccc(Cl)cc4)n4c3CCCCC4)CC2)c1	HP1b chromo inh inconclusive, JMJD2A Tudor inh 40µM, BAZ2B inh 28µM, G9a inh 18µM
C/C(=N\Nc1ccccc1[N+](=O)[O-])c1ccc(N2CCOCC2)cc1	HP1b chromo inh 10µM, JMJD2A Tudor inh inconclusive, BAZ2B inh 1µM
CC1S/C(=N/N=C/c2cccs2)NC1=O (stereo not given)	none
S=c1[nH]nc(CSCCOc2ccc(Cl)cc2Cl)o1	G9a inh 20µM
[O-]C(=C(C(=S)Nc1cccc2ccccc12)[n+]1ccccc1)c1ccc2c(c1)OCCO2	HP1b chromo inh inconclusive, JMJD2A Tudor inh inconclusive (no result: BAZ2B inh, G9a inh)
Cc1ccc(NC(=O)c2ccc(F)c(S(=O)(=O)NCCc3ccccc3)c2)cc1F	none
Cc1ccc(Cl)cc1Nc1nc2ccccc2c2nncn12	none
